Only some compounds are listed: those with a hit (about 3.6% of all), similar ones and a draw of the others.
Peg3 promoter = reduces Peg3 promoter-driven luciferase expression in HeLa; inhibition, % at 20 µM; HeLa PEG-Prom luciferase reporter, luminescence, overnight; 360,000 compounds, 1.7% hits;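 active = inhibition of at least 50% at 20 µM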
LGR2 antag = blocks bursicon-induced cAMP signaling via Drosophila LGR2. HEK293 LGR2, CRE-luciferase, bursicon-stimulated, 4 h. inhibition, % at 9.99 µM. 380,000 compounds, 0.35% hits;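 active = drop in luminescence signal, shown as inhibition above about 50% in the replicate tests, limit read from the data, passing the limit was not always enough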;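 also: agonist challenge used bursicon conditioned medium at about half maximal strength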
HSP90 refold inh = blocks HSP90-mediated luciferase refolding in reticulocyte lysate; Rabbit reticulocyte lysate, luciferase refolding luminescence, 3 h; inhibition, % at 5.6 µM; 290,000 compounds, 0.91% hits; AID 1789;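 active = inhibition above the screen-wide mean plus 3 SD, computed separately per campaign, cut at about 16% in these data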;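 also: 0% = DMSO wells and 100% = 60 µM geldanamycin wells; inhibitors lower the luminescence because luciferase stays unfolded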
KKLEB tox = reduces viability of KKLEB cystic fibrosis airway cells; activity change (cytotoxicity), % at 5 µM; 360,000 compounds, 0.36% hits; AID 602141; KKLEB CF airway cells viability, ATPlite luminescence, overnight; hits give low values; cells stimulated with P. aeruginosa culture filtrate;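 active = corrected activity change at or below -50% at 5 µM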
Mdm2-MdmX inh = inhibitors of human Mdm2/MdmX interaction; AID 485346; inhibition, % at 8 µM; 330,000 compounds, 3% hits; SaOS-2 split-luciferase Mdm2/MdmX complementation, luminescence;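 active = inhibition of at least 50% at 8 µM in the primary screen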
CF NFkB inh = blocks PAF-induced NF-kB reporter in cystic fibrosis cells; 360,000 compounds, 0.86% hits; inhibition, % at 5 µM; KKLEB NF-kB-GFP reporter, GFP fluorescence overnight;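 active = at least 50% inhibition at 5 µM, scaled per plate between neutral and stimulator controls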;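 also: PAF is a Pseudomonas aeruginosa culture filtrate used as stimulus; plate controls were PAF-stimulated DMSO wells for no effect and unstimulated DMSO wells for full effect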
Active calls of the source: *; nt = not tested or not shown.

SMILES	Peg3 promoter	LGR2 antag	HSP90 refold inh	KKLEB tox	Mdm2-MdmX inh	CF NFkB inh
COc1ccc(Nc2nc(-c3cccc([N+](=O)[O-])c3)nc3ccccc23)c(OC)c1	11	-6	-5	-24	39	10
O=[N+]([O-])c1cc(-c2nnc(Nc3ccc(O)cc3)c3ccccc23)ccc1N1CCOCC1	52*	13	-2	8	29	13
COC(=O)c1ccccc1NC(=O)Nc1ccc(C(=O)N2CCCC2)cc1	58*	nt	5	1	20	-3
C[C@@H]1CN([C@H](C)CO)C(=O)c2cccc(NS(=O)(=O)c3ccc(Cl)cc3)c2O[C@H]1CN(C)C(=O)Nc1cccc2ccccc12	nt	15	nt	nt	nt	nt
Cc1ccccc1NC(=O)C(Cl)=C(Cl)Cl	55*	6	-1	12	45	-17
CCC(=O)c1ccc(OCc2ccc(C#N)cc2)cc1	-219	-62	-4	0	-21	-4
O=C(O)CNC(=O)C(CS)Cc1ccccc1 (configuration not stated)	-9	-2	nt	16	-14	55*
CNC[C@H]1OCCCC[C@H](C)Oc2ccc(NC(=O)Nc3ccccc3)cc2C(=O)N([C@@H](C)CO)C[C@@H]1C	nt	10	nt	nt	nt	nt
c1ccc(-c2cc3ccccc3[nH]2)cc1	-251	-61	5	-94*	2	12
C[C@H]1CN([C@@H](C)CO)C(=O)c2cc(C#CCN(C)C)cnc2O[C@H]1CN(C)C(=O)Nc1cccc(F)c1	nt	0	nt	nt	nt	nt
COc1cccc(-c2ccc3c(c2)[C@@H]2[C@@H](CCN2Cc2ccccc2OC)[C@@H](CO)N3)c1	nt	-11	nt	nt	nt	nt
COc1cccc(NC(=O)N2CC(=O)N3[C@H](CO)[C@H](c4ccc(C5=CCCCC5)cc4)[C@@H]3C2)c1	nt	0	nt	nt	nt	nt
CCCCCCCCC1=NCCc2c1[nH]c1ccccc21	91*	-13	10	-4	31	-4
CC[C@@]1(C(=O)OC)N[C@H](CN(C)C(=O)Nc2ccccc2)[C@@H]2C(=O)N(Cc3ccccc3)C(=O)[C@@H]21	-12	-12	nt	-7	2	19
Cc1cc(C)c(NC(=O)CN(C)CC(=O)Nc2cccc(S(=O)(=O)N(C)c3ccccc3)c2)c(C)c1	58*	15	nt	-3	40	11
c1ccc(CNc2nc3ccccc3n3cnnc23)cc1	-5	-15	16*	-14	-11	24
CCCN(C)C[C@@H]1Oc2cc(C#CC(C)(C)O)ccc2S(=O)(=O)N([C@@H](C)CO)C[C@@H]1C	nt	17	nt	nt	nt	nt
C(/C=C/c1ccccn1)=C\c1ccccc1	-272	76*	nt	-2	-156	-21
CCOC(=O)c1c(NC(N)=O)sc(C)c1C	-11	nt	4	-1	11	9
CCC(C)Sc1nc2c(c(=O)[nH]1)C(c1cccs1)C1=C(CCCC1=O)N2 (configuration not stated)	55*	16	4	0	24	21
CCCNC(=O)[C@@H]1[C@@H](CO)[C@@H]2Cn3c(ccc(/C=C/c4ccccc4)c3=O)[C@H]1N2C(=O)c1ccncc1	nt	-5	nt	nt	nt	nt
CCN(CC)c1ccc(NC2=C(Cl)C(=O)c3ccccc3C2=O)cc1	103*	nt	-1	-93*	nt	96*
CNC(=O)c1ccsc1NC(=O)c1ccc(S(=O)(=O)N2CCCc3ccccc32)cc1	55*	10	1	-3	46	34
Cc1cc(NC(=O)c2ccc([N+](=O)[O-])o2)ccc1NC(=O)c1ccco1	100*	-5	7	-16	nt	73*
Cc1ccc(S(=O)(=O)N[C@@H]2C=C[C@@H](CC(=O)N3CCC(Cc4ccccc4)CC3)O[C@H]2CO)cc1	nt	20	nt	nt	nt	nt
SMILES	Peg3 promoter	LGR2 antag	HSP90 refold inh	KKLEB tox	Mdm2-MdmX inh	CF NFkB inh
CC(C)c1ccc(NC(=O)Nc2nc(C(N)C(C)C)cs2)cc1 (configuration not stated)	96*	9	nt	-13	nt	8
CCc1ccc(/C=C2\SC(=S)N(CCCC(=O)NCCCN3CCOCC3)C2=O)cc1	84*	-28	nt	-8	nt	10
O=C1Nc2cc(C(=O)NCCCN3CCCC3)ccc2S/C1=C\c1ccccc1	91*	5	-3	-11	49	6
Cc1[nH]n(-c2ccccc2)c(=O)c1C(C[N+](=O)[O-])c1ccc(Br)cc1 (configuration not stated)	103*	nt	10	-11	-9	8
Cc1ccc(C)n1-c1nn(S(=O)(=O)c2cccc3cccnc23)c2cccc(F)c12	14	11	0	8	31	-11
N/C(=N\OC(=O)c1ccc(Cl)cc1)c1[nH]ncc1Br	-159	61*	4	1	-198	-1
CCN(CC)CCC(=O)Nc1cccc2c1C(=O)c1ccccc1C2=O	107*	nt	8	-1	46	-122
CCCCNCC(O)(c1ccc(Cl)cc1)c1ccc(Cl)cc1	63*	7	3	-21	0	18
C[C@H](CO)N1C[C@H](C)[C@H](CN(C)Cc2ccc3c(c2)OCO3)Oc2ccc(NC(=O)NC3CCCCC3)cc2C1=O	nt	-30	nt	nt	nt	nt
O=C(O)c1ccccc1Nc1cccc(C(F)(F)F)c1	1	-10	-1	-59*	26	12
C[C@H](CO)N1C[C@H](C)[C@@H](CN(C)C(=O)Nc2cccc3ccccc23)Oc2ccc(NC(=O)Nc3ccc(F)cc3)cc2CC1=O	nt	10	nt	nt	nt	nt
COc1ccc(-c2cc(C(=O)N3CCN(c4ccccn4)CC3)c3ccccc3n2)cc1	-47	-17	-2	-61*	nt	16
CNc1cc(N2CCCCCC2)ccc1[N+](=O)[O-]	-26	-9	3	0	19	20
O=C(N/N=C/c1ccc(Cl)c([N+](=O)[O-])c1)c1cnccn1	-4	-8	-1	5	8	10
Oc1ccc(/C=C/c2ccc3ccccc3n2)cc1	46	96*	24*	-40	-27	-87
C=C(CN(C)C)C(=O)c1cc(C)ccc1C	100*	-3	nt	0	nt	30
COC(=O)c1[nH]c2ccc(C)cc2c1NC(=O)CCN1CCN(C2CCCCC2)CC1	nt	nt	2	nt	22	nt
CCN1CCC(O)(/C=C/c2ccc(C(C)C)cc2)C(C(=O)/C=C/c2ccc(C(C)C)cc2)C1 (configuration not stated)	104*	32	nt	-10	nt	20
COc1ccc(CN(C)C[C@H]2Oc3ccc(NC(=O)NC4CCCCC4)cc3C(=O)N([C@@H](C)CO)C[C@@H]2C)cc1	nt	-7	nt	nt	nt	nt
COc1ccccc1-c1cnc2c(c1)C(=O)N([C@H](C)CO)C[C@@H](C)[C@@H](CN(C)C(C)=O)O2	nt	-5	nt	nt	nt	nt
Cc1ccccc1NC(=O)c1ccc(-c2ccc(Cl)cc2Cl)o1	-78	nt	-2	-12	27	-4
Cc1ccc(S(=O)(=O)N2CCCCC2)cc1NC(=O)c1ccc2c(=O)n3c(nc2c1)CCCCC3	nt	67*	3	nt	23	nt
NC(Cc1ccccc1)c1csc(NC(=O)c2cccc(OC(F)(F)F)c2)n1 (configuration not stated)	99*	-11	nt	-11	nt	-10
CCC(C)Sc1cccc(-c2nc3ccccn3c2NCc2ccccc2)c1 (configuration not stated)	73*	1	nt	-16	8	4

Compound activity (PubChem BioAssay)
